Compound activity as filed in PubChem BioAssay.
Only some compounds are listed: those with a hit (about 2.8% of all), similar ones and a draw of the others.
Pol eta inh = blocks human DNA polymerase eta activity; recombinant Pol eta, fluorescent DNA replication assay; 1.2% of 390,000 active; Q9Y253; Potency, µM (series often up to 114 µM), usual class: inhibitors
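Pol eta (10 nM) was preincubated with compounds for 15 min at room temperature, after which fluorescent replication substrate (50 nM final) was added to start the reaction. Fluorescence was read kinetically at 0 and 10 min.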
PI5P4K alpha inh = PI5P4K alpha (human) kinase inhibition. PI5P4Kalpha enzyme, ADP-Glo luminescence, 60 min; hits give low values. max response, %. 1.2% of 330,000 active; active means max response of -50% or lower; inconclusive means between -30% and -50%; inactive means -30% or higher; further: value at the top dose of about 77 µM
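qHTS, 1536-well: enzyme/substrate mix, compound by pin tool, 5 microM ATP final; RT 60 min; ADP-Glo reagents 1 (45 min) then 2 (30 min); luminescence.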
WRN helicase inh = WRN helicase (human) inhibition | Potency, µM (doses to about 114 µM), most hits filed as inhibitors | Q14191 | 0.46% of 360,000 active | WRN helicase unwinding, fluorescent forked duplex, kinetic; further: nearly all actives have a fitted effect of over 55% in size
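WRN at 20 nM final preincubated with compound 15 min at room temperature; reaction started with 100 nM fluorophore/quencher forked duplex oligonucleotide and 2 mM ATP final. Unwinding followed kinetically by red fluorescence (ex 525, em 598 nm).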
POLK inh = inhibitors of human DNA polymerase kappa; Q9UBT6; purified Pol kappa, fluorescent DNA synthesis assay, 10 min; Potency, µM (doses to about 107 µM), hits mostly inhibitors; 0.53% of 400,000 active; AID 588579
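Kinetic fluorescence screen: compound preincubated 15 min RT with 10 nM enzyme; 50 nM substrate (final) initiates; reads at 0/10 min.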
POLB inh = DNA polymerase beta (human) inhibition | P06746 | Pol beta primer extension/strand displacement, fluorescence kinetic | Potency, µM (titrated, usually from 114 µM), usual class: inhibitors | 1.3% of 340,000 active
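10 nM enzyme + cpd, 15 min RT; start with substrate 50 nM final; read 0 min and after 10 min RT. Corrected, normalized data; 4-parameter Hill curve fit.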
POLI inh = blocks human DNA polymerase iota activity; Q9UNA4; Pol iota fluorescent replication assay, 10 min; Potency, µM (titrated, usually from 115 µM), actives largely listed as inhibitors; 1% of 390,000 active; AID 588590
Target sequence (Q9UNA4 whole entry, looked up): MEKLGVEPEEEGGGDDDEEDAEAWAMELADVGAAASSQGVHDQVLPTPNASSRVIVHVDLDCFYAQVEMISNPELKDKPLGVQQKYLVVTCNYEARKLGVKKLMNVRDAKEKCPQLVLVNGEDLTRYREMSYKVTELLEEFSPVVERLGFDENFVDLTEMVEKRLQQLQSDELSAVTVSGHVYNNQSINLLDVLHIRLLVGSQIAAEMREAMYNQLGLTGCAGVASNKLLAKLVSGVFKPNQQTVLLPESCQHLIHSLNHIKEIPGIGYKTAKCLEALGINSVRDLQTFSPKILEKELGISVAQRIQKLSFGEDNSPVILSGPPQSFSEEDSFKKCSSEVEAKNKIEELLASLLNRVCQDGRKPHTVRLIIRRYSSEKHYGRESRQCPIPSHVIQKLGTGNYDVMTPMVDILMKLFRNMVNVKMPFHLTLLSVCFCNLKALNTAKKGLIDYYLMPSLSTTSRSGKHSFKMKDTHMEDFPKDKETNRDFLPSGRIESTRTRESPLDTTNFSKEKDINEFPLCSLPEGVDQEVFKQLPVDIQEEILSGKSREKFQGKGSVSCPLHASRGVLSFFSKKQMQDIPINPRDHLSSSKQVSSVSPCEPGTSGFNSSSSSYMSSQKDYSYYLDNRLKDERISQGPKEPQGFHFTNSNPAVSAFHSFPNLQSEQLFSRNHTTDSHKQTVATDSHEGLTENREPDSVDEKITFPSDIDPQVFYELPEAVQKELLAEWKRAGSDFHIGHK
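Fluorescent replication assay read twice, at 0 min and 10 min after adding 50 nM (final) substrate. Enzyme (10 nM) and compounds were first incubated 15 min at room temperature; enzyme-free buffer wells were negative controls.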
Of the large screens only hits and unclear results are named; the others gave an inactive call; ! = not active in a repeat. Unless noted, the call rests on the fitted dose curve; in most records, active means well fitted curve in the direction sought with a large enough effect; inconclusive means small, poorly fitted or top-dose-only effect, or another doubt; inactive means no such curve, though single readings can be large; an effect the other way counts as inactive or inconclusive.

CCN1C(=O)/C(=C/c2ccc(N(CC)CC)cc2OC)C(=O)NC1=S	PI5P4K alpha inh inconclusive
C=CCN1C(=O)NC(=O)/C(=C\c2ccc(-c3ccccc3[N+](=O)[O-])o2)C1=O	Pol eta inh inconclusive, PI5P4K alpha inh -53.0, WRN helicase inh inconclusive, POLB inh inconclusive, POLI inh inconclusive
Cc1ccc(-c2nc(S(=O)(=O)c3ccc(C)cc3)c(SCC(=O)Nc3ccc(F)cc3)o2)cc1	POLB inh inconclusive (no result: PI5P4K alpha inh, WRN helicase inh)
Cc1noc(C)c1C(=O)N1CCC2(CCCN(CC(C)C)C2)CC1	none (no result: Pol eta inh, PI5P4K alpha inh, WRN helicase inh, POLB inh, POLI inh)
Cc1ccc(N2C(=O)/C(=C/c3ccc(CN(CCC#N)S(C)(=O)=O)o3)C(=O)NC2=S)cc1C	POLB inh 20µM (no result: Pol eta inh, PI5P4K alpha inh, WRN helicase inh, POLK inh, POLI inh)
C#Cc1cccc2c1c(C(=O)c1ccc(Cn3c(C)nc4cnccc43)c(F)c1)cn2C(=O)N(C)C	none (no result: Pol eta inh, PI5P4K alpha inh, WRN helicase inh, POLB inh, POLI inh)
O=C(N/N=C/c1c(O)n(C2CC2)c(=S)[nH]c1=O)c1ccccc1O	PI5P4K alpha inh -58
Cc1c(C(=O)Nc2ccc(Br)cc2F)oc2ccc(S(=O)(=O)N3CCCCC3)cc12	none (no result: PI5P4K alpha inh, WRN helicase inh)
CN1CC[C@@]2(C)c3cc(O)ccc3N(C)C12 (some centres not stated)	Pol eta inh inconclusive, POLI inh 28µM! (no result: PI5P4K alpha inh, WRN helicase inh)
CCOc1cc(C=C2C(=O)NC(=S)NC2=O)ccc1O	PI5P4K alpha inh -77, WRN helicase inh 50µM, POLI inh inconclusive (no result: POLB inh)
C[C@]12CC[C@@H]3c4ccc(OC(=O)N(CCCl)CCCl)cc4CC[C@H]3[C@@H]1CC[C@@H]2O	POLK inh 8.9µM (no result: Pol eta inh, PI5P4K alpha inh, WRN helicase inh, POLB inh, POLI inh)
S=C(S)N1CCCC1	POLI inh inconclusive
COC(=O)C1=C(C(=O)OC)SC2(S1)C(C(=O)OC)=C(C(=O)OC)Sc1c2ssc1=O	PI5P4K alpha inh inconclusive, WRN helicase inh 13µM (no result: POLB inh)
C[N+]1([O-])CCC[C@@H]1c1cccnc1 (some centres not stated)	none (no result: Pol eta inh, PI5P4K alpha inh, WRN helicase inh, POLB inh, POLI inh)
Cc1ccc(N2C(=O)NC(=O)/C(=C/c3ccc(OC(=O)c4cccs4)cc3)C2=O)cc1	WRN helicase inh 50µM (no result: PI5P4K alpha inh)
O=C1NC(=O)N(c2ccccc2F)C(=O)/C1=C/c1ccc(Oc2ccc([N+](=O)[O-])cn2)cc1	PI5P4K alpha inh -52
CC[C@H](C)/C=C(C)/C=C/C1=CC2=C(Cl)C(=O)[C@](C)(OC(C)=O)C(=O)C2=CO1	Pol eta inh 20µM, PI5P4K alpha inh -104, WRN helicase inh 50µM, POLK inh 79µM, POLI inh 50µM (no result: POLB inh)
CC(=O)c1ccc2c(c1)C1C(Cl)C(Sc3ccccc3[N+](=O)[O-])CC1C(C(=O)O)N2 (configuration not stated)	Pol eta inh 3.5µM, POLK inh inconclusive, POLB inh 40µM, POLI inh inconclusive
C[C@]12CC[C@@H]3c4ccc(O)c(O)c4CC[C@H]3[C@@H]1CC[C@@H]2O	PI5P4K alpha inh -74, POLI inh inconclusive
Cc1cc(/C=C2\C(=O)NC(=O)N(Cc3ccccc3)C2=O)c(C)n1C1CC1	POLB inh inconclusive, POLI inh inconclusive
O=C1NC(=O)C(=Cc2ccc(Sc3ccccc3)o2)C(=O)N1	Pol eta inh inconclusive, PI5P4K alpha inh -52, WRN helicase inh 11µM, POLI inh inconclusive
O=C1NC(=O)C(=Cc2ccc(-c3ccc(F)cc3O)o2)C(=O)N1	Pol eta inh 71µM, PI5P4K alpha inh -87, POLI inh inconclusive
O=C(c1ccc(CS(=O)(=O)c2ccccc2)o1)N1CCC2(CC1)OCCO2	Pol eta inh 89µM, POLB inh inconclusive, POLI inh inconclusive (no result: PI5P4K alpha inh)
CCOC(=O)c1cc(-c2ccccc2)n(CCCC(=O)Nc2ccc(C)c(C)c2)c1C	POLB inh inconclusive, POLI inh inconclusive (no result: PI5P4K alpha inh, WRN helicase inh)
COc1cc2c(c3oc4cccc(O)c4c(=O)c13)C1C=CO[C@@H]1O2 (some centres not stated)	none (no result: Pol eta inh, PI5P4K alpha inh, WRN helicase inh, POLB inh, POLI inh)
CCCCCn1c(N)c(C(=O)NCc2cccs2)c2nc3ccccc3nc21	POLI inh 22µM (no result: PI5P4K alpha inh)
O=C(N/N=C/c1c(O)n(Cc2ccccc2)c(=O)[nH]c1=O)c1ccccc1O	PI5P4K alpha inh -70, WRN helicase inh inconclusive
C=CCN1C(=O)/C(=C/c2cc(C)n(-c3cccnc3)c2C)C(=O)NC1=S	PI5P4K alpha inh -67, WRN helicase inh inconclusive
O=C(O)CO	none (no result: Pol eta inh, PI5P4K alpha inh, WRN helicase inh, POLB inh, POLI inh)
O=C1CC(N2CCC(n3c(=O)[nH]c4ccccc43)CC2)C(=O)N1c1ccc(F)cc1 (configuration not stated)	POLB inh inconclusive
O=C(N/N=C/c1c(O)n(Cc2ccc(F)cc2)c(=O)[nH]c1=O)c1ccccc1O	PI5P4K alpha inh -63
Cc1cc(C)cc(N2C(=O)NC(=O)/C(=C/c3cccn3-c3ccc(Cl)cc3)C2=O)c1	Pol eta inh 79µM, POLI inh inconclusive
CCOC(=O)c1c(-n2c(C)cc(C=C3C(=O)NC(=S)NC3=O)c2C)sc2c1CCCC2	Pol eta inh 28µM, PI5P4K alpha inh -63, WRN helicase inh 56µM, POLK inh inconclusive, POLB inh 22µM, POLI inh inconclusive
CCCCn1c(N)c(C(=O)NCc2cccs2)c2nc3ccccc3nc21	POLI inh inconclusive (no result: PI5P4K alpha inh)
CN1C(=O)C(=Cc2cn(CC#N)c3ccccc23)C(=O)N(C)C1=O	Pol eta inh inconclusive, PI5P4K alpha inh inconclusive, POLB inh inconclusive, POLI inh inconclusive
CCOP(=O)(OCC)C(O)c1ccccc1 (configuration not stated)	POLB inh inconclusive
COc1cc(N2CCOCC2)ccc1/C=C1\C(=O)NC(=O)N(Cc2ccc3c(c2)OCO3)C1=O	PI5P4K alpha inh inconclusive, WRN helicase inh 50µM
C=CCN1C(=O)/C(=C\c2ccc(N3CCOCC3)o2)C(=O)NC1=S	Pol eta inh 28µM, POLI inh inconclusive
CSc1ncc(/C=C2/C(=O)NC(=O)N(C)C2=O)cn1	PI5P4K alpha inh inconclusive, WRN helicase inh inconclusive
CC(C)C[C@H]1C(=O)N2CCCC2[C@]2(O)O[C@](NC(=O)[C@@H]3C=C4c5cccc6[nH]cc(c56)CC4N(C)C3)(C(C)C)C(=O)N12 (some centres not stated)	PI5P4K alpha inh inconclusive, POLK inh inconclusive, POLI inh inconclusive
Cc1ccc(-n2c(C)cc(/C=C3/C(=O)NC(=O)N(C)C3=O)c2C)cc1	POLI inh inconclusive
COc1ccc(CN2C(=O)NC(=O)/C(=C/c3ccc([N+](=O)[O-])o3)C2=O)cc1	POLB inh 6.3µM (no result: Pol eta inh, PI5P4K alpha inh, WRN helicase inh, POLK inh, POLI inh)
Cc1cccc(N2C(=O)NC(=O)/C(=C/c3ccc([N+](=O)[O-])o3)C2=O)c1	Pol eta inh 2.5µM, PI5P4K alpha inh -78, WRN helicase inh 28µM, POLK inh 8.9µM, POLB inh 5.6µM, POLI inh 3.2µM
Cc1ccc(N2C(=O)NC(=O)/C(=C\C=C\c3ccco3)C2=O)cc1	Pol eta inh 50µM, WRN helicase inh inconclusive, POLB inh inconclusive, POLI inh 18µM
C=CCN1CCc2cccc3c2C1Cc1ccc(O)c(O)c1-3 (configuration not stated)	none (no result: PI5P4K alpha inh, WRN helicase inh)
O=C1C(=O)c2cccc3cccc1c23	none
CCOC(=O)N(C)C(=O)CSP(=S)(OCC)OCC	none (no result: Pol eta inh, PI5P4K alpha inh, WRN helicase inh, POLB inh, POLI inh)
COc1cc(/C=C2\C(=O)NC(=O)N(c3ccccc3)C2=O)c([N+](=O)[O-])cc1OC	WRN helicase inh inconclusive
O=C(Nc1cc(C(F)(F)F)cc(C(F)(F)F)c1)c1cccn(Cc2ccccc2Cl)c1=O	none (no result: PI5P4K alpha inh, WRN helicase inh)
CC[C@@H]1/C=C/C=C/C[C@H](C)[C@@H](O)[C@](C)(O)C(=O)[C@H](C)[C@@H](O)[C@H](C)C(=O)[C@H](C)[C@@H](O)[C@H](C)/C=C/C(=O)O[C@H]2[C@@H](C)[C@@H](CC1)O[C@@]1(CC[C@@H](C)[C@@H](C[C@H](C)O)O1)[C@@H]2C	none (no result: Pol eta inh, PI5P4K alpha inh, WRN helicase inh, POLB inh, POLI inh)
